# In publication PMC7862700, “An all-to-all approach to the identification of sequence-specific readers for epigenetic DNA modifications on cytosine”:
# Assays:
# Test in all cases: DAPPL (digital affinity profiling via proximity ligation, sequencing); 10 mM Tris-HCl pH 7.5, 50 mM NaCl, 1 mM DTT, 4% glycerol, room temperature, 30 min; GST-TFs on glutathione beads, 16-mer random dsDNA library, 0.1% formaldehyde crosslink after washing; high values mean tight binding
# FLI1 = biological target: T1, FLI1 (Homo sapiens, UniProt Q01543 1-452); settings: protein: recombinant; tags: N-terminal GST; dsDNA, one strand shown
# T1 sequence: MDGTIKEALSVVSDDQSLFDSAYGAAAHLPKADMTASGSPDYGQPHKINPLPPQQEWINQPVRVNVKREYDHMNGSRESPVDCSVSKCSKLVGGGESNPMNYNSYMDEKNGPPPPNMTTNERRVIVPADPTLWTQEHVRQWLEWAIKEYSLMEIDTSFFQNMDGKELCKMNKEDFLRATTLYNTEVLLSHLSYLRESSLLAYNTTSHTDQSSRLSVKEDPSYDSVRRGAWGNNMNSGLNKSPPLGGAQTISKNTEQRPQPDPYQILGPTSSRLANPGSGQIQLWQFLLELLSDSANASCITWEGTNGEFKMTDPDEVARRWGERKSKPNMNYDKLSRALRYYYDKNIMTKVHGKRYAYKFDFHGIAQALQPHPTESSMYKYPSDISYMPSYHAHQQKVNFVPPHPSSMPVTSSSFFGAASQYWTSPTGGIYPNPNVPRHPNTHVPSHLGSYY
# Method in brief: (§1)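 Pools of DNA-barcoded human transcription factors, expressed in yeast as GST fusions on glutathione beads and combined with a tag-only sample, were incubated with 200 nmole of a 16-mer random double-stranded DNA library. Incubation took 30 min at room temperature in Tris/NaCl/DTT/glycerol buffer and was followed by washing, 0.1% formaldehyde crosslinking, proximity ligation (BsaI/T4 ligase, 1 h, 37 °C), PCR amplification and sequencing on an Illumina NextSeq500. Binding signal is the ratio of a hexamer's read frequency for a factor to its frequency for the tag-only sample.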
# ELK1 = biological target: T2, ELK1 (Homo sapiens, UniProt P19419 1-428); settings: protein: recombinant; tags: N-terminal GST; dsDNA, one strand shown
# T2 sequence: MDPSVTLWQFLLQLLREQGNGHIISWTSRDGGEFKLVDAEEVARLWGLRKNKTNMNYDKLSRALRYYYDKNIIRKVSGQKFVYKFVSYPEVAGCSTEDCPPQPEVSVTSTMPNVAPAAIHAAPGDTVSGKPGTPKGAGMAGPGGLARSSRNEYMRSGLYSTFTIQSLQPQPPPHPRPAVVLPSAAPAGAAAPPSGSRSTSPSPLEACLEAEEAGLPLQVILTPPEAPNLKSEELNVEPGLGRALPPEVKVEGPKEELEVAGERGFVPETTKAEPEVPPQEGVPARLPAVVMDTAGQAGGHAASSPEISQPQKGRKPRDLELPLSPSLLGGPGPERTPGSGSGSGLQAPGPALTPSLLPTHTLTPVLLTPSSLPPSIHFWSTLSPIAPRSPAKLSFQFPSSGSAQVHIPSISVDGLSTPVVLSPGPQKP
# Method in brief: as §1
# GABPA = biological target: T3, GABPA (Homo sapiens, UniProt Q06546 1-454); settings: protein: recombinant; tags: N-terminal GST; dsDNA, one strand shown
# T3 sequence: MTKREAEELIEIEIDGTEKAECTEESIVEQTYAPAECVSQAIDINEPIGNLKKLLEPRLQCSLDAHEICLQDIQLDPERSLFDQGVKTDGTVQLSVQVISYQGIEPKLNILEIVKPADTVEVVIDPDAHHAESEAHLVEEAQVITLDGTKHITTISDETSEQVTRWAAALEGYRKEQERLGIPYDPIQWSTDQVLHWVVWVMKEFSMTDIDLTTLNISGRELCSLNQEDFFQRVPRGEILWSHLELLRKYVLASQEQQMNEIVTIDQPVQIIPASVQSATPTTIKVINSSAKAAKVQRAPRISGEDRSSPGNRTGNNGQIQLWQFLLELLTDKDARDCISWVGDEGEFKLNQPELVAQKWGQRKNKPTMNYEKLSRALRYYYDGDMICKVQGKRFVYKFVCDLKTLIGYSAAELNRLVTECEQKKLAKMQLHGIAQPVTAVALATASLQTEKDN
# Method in brief: as §1
# ERG = biological target: T4, ERG (Homo sapiens, UniProt P11308 1-479); settings: protein: recombinant; tags: N-terminal GST; dsDNA, one strand shown
# T4 sequence: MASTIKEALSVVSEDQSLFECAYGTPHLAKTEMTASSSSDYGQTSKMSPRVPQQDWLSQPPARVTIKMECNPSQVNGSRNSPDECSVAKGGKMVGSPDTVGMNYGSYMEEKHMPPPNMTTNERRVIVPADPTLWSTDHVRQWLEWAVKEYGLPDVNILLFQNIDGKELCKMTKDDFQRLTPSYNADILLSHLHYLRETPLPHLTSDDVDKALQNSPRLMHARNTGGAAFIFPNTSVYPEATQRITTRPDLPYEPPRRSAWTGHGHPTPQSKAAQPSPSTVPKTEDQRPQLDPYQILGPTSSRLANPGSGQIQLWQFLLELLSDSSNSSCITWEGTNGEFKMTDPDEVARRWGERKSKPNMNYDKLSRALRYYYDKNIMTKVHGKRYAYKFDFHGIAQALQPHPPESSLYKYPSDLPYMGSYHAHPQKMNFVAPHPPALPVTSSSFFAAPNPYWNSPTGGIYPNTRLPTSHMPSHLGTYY
# Method in brief: as §1
# ELF1 = ELF1 (Homo sapiens, UniProt P32519 1-619); settings: protein: recombinant; tags: N-terminal GST; dsDNA, one strand shown
# Method in brief: as §1
# EHF = biological target: T5, EHF (Homo sapiens, UniProt Q9NZC4 1-300); settings: protein: recombinant; tags: N-terminal GST; dsDNA, one strand shown
# T5 sequence: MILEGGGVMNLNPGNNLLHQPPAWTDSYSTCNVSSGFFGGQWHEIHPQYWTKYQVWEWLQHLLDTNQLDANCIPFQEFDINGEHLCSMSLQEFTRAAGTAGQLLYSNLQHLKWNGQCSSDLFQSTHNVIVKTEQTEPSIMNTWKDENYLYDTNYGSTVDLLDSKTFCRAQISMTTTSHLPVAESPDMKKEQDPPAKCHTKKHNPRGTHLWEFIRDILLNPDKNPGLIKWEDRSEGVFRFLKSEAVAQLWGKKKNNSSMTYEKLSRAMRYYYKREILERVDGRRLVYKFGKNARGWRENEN
# Method in brief: as §1
# SPI1 = SPI1 (Homo sapiens, UniProt P17947 1-270); settings: protein: recombinant; tags: N-terminal GST; dsDNA, one strand shown
# Method in brief: as §1
# SPIB = SPIB (Homo sapiens, UniProt Q01892 1-262); settings: protein: recombinant; tags: N-terminal GST; dsDNA, one strand shown
# Method in brief: as §1
# ELK3 = biological target: T6, ELK3 (Homo sapiens, UniProt P41970 1-407); settings: protein: recombinant; tags: N-terminal GST; dsDNA, one strand shown
# T6 sequence: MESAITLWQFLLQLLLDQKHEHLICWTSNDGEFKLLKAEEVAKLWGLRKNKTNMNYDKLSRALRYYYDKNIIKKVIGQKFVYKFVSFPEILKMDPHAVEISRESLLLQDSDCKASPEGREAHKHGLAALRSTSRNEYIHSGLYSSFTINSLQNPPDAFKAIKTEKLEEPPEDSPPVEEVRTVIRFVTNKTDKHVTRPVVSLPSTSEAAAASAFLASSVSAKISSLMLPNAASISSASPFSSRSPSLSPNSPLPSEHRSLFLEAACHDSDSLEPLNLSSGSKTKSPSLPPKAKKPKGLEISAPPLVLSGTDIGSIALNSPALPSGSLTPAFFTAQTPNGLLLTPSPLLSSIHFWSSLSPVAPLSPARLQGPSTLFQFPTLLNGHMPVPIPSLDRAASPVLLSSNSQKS
# Method in brief: as §1
# FEV = biological target: T7, FEV (Homo sapiens, UniProt Q99581 1-238); settings: protein: recombinant; tags: N-terminal GST; dsDNA, one strand shown
# T7 sequence: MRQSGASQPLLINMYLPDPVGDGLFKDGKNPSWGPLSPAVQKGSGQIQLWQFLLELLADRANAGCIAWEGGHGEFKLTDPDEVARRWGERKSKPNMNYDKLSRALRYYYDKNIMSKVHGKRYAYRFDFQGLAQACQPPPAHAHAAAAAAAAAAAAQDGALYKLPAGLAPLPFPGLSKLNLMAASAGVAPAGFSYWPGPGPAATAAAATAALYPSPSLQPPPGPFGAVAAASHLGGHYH
# Method in brief: as §1
# ETV5 = ETV5 (Homo sapiens, UniProt P41161 1-510); settings: protein: recombinant; tags: N-terminal GST; dsDNA, one strand shown
# Method in brief: as §1
# HSF1 = HSF1 (Homo sapiens, UniProt Q00613 1-529); settings: protein: recombinant; tags: N-terminal GST; chain copies: 3; dsDNA, one strand shown
# Method in brief: as §1
# SPIC = biological target: T8, SPIC (Homo sapiens, UniProt Q8N5J4 1-248); settings: protein: recombinant; tags: N-terminal GST; dsDNA, one strand shown
# T8 sequence: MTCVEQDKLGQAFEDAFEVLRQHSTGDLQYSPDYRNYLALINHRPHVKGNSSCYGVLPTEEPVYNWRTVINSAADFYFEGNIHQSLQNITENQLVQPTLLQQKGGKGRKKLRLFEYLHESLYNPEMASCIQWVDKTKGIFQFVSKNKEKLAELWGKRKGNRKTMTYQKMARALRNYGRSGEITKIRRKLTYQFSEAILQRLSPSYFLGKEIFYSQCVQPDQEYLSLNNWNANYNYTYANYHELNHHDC
# Method in brief: as §1
# ELF4 = ELF4 (Homo sapiens, UniProt Q99607 1-663); settings: protein: recombinant; tags: N-terminal GST; dsDNA, one strand shown
# Method in brief: as §1
# ELK4 = biological target: T9, ELK4 (Homo sapiens, UniProt P28324-2 1-405); settings: protein: recombinant; tags: N-terminal GST; dsDNA, one strand shown
# T9 sequence: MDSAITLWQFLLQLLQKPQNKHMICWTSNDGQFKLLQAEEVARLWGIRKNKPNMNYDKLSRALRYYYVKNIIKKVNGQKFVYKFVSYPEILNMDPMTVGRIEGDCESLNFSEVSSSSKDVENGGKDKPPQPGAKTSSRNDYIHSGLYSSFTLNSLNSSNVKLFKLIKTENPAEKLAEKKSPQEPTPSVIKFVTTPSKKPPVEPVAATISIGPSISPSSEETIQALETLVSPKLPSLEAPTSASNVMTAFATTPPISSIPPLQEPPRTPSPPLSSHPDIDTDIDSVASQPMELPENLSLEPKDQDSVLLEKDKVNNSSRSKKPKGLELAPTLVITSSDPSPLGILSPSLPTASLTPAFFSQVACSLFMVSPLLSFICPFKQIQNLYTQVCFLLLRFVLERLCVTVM
# Method in brief: as §1
# ETV2 = biological target: T10, ETV2 (Homo sapiens, UniProt O00321 1-342); settings: protein: recombinant; tags: N-terminal GST; dsDNA, one strand shown
# T10 sequence: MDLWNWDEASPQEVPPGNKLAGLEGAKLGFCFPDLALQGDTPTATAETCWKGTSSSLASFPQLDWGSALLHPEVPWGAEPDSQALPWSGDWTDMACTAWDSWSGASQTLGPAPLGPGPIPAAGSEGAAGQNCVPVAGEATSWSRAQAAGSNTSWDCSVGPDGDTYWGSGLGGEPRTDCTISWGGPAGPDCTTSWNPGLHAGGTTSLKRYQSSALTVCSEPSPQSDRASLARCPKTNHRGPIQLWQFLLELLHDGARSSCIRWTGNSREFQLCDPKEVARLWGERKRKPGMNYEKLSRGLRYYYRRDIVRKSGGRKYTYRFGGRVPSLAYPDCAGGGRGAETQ
# Method in brief: as §1
# ELF3 = biological target: T11, ELF3 (Homo sapiens, UniProt P78545 1-371); settings: protein: recombinant; tags: N-terminal GST; dsDNA, one strand shown
# T11 sequence: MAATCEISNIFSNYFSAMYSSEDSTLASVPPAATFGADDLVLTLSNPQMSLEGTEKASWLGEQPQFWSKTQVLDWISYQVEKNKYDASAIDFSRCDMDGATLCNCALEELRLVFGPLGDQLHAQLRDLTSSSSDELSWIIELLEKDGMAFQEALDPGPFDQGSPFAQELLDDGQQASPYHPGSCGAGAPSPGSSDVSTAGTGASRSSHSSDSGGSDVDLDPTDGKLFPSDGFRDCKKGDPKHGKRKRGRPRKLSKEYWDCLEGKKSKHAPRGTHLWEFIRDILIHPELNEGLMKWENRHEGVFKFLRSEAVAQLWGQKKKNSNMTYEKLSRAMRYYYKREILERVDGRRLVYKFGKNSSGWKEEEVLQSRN
# Method in brief: as §1
# CRX = CRX (Homo sapiens, UniProt O43186 1-299); settings: protein: recombinant; tags: N-terminal GST; dsDNA, one strand shown
# Method in brief: as §1
# ETV1 = ETV1 (Homo sapiens, UniProt P50549 1-477); settings: protein: recombinant; tags: N-terminal GST; dsDNA, one strand shown
# Method in brief: as §1
# Sequence of SPIB (Q01892 whole entry): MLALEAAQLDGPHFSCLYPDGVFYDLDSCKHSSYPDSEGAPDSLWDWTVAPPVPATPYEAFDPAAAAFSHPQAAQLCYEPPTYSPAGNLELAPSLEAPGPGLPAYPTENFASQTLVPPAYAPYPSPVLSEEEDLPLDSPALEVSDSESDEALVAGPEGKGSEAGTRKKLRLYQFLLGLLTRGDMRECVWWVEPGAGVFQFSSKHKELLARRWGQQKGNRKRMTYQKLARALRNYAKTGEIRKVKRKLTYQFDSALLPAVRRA
# Sequence of ETV5 (P41161 whole entry): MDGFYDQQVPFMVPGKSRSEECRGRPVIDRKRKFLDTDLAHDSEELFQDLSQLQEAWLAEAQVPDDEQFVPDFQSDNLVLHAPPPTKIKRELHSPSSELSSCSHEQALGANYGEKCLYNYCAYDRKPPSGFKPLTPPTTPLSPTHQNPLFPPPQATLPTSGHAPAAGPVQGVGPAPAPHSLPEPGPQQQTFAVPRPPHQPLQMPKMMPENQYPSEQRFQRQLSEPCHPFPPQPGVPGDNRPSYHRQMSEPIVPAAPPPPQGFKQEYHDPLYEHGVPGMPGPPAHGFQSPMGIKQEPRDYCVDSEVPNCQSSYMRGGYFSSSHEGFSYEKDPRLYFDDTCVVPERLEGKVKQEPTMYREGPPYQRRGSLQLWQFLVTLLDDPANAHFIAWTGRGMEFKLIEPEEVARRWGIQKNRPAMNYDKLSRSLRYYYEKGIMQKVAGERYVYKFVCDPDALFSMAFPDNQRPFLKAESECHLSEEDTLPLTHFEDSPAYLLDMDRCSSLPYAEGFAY
# Sequence of ELF4 (Q99607 whole entry): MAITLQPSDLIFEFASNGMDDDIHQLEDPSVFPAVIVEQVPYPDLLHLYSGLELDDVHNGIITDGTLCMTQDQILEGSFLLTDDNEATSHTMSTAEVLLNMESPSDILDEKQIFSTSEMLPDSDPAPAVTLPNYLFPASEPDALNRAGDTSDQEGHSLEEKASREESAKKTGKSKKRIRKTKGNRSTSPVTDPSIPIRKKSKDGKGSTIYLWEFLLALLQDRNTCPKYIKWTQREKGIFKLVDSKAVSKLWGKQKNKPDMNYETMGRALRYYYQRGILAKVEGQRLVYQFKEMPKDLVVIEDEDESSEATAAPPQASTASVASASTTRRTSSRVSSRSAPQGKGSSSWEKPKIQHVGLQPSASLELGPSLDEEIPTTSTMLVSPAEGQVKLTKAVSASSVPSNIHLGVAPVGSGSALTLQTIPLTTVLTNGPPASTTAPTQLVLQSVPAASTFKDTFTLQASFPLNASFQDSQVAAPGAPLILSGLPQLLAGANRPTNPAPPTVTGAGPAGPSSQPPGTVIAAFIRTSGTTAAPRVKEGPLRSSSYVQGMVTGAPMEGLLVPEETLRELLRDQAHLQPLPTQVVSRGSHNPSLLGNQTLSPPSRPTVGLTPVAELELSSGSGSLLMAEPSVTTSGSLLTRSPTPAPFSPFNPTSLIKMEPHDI
# Sequence of ETV1 (P50549 whole entry): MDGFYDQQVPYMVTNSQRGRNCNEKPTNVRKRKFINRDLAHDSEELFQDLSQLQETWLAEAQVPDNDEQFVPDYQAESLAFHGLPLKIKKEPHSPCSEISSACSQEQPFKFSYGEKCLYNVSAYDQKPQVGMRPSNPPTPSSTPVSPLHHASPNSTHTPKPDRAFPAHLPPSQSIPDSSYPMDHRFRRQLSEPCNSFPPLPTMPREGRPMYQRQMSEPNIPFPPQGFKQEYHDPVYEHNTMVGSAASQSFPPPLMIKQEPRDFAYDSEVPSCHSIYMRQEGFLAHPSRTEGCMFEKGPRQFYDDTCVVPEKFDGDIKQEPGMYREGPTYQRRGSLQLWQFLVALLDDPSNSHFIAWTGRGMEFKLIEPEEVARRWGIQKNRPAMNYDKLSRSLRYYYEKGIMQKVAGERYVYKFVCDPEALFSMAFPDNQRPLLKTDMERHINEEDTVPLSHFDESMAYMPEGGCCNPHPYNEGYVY
# Sequence of ELF1 (P32519 whole entry): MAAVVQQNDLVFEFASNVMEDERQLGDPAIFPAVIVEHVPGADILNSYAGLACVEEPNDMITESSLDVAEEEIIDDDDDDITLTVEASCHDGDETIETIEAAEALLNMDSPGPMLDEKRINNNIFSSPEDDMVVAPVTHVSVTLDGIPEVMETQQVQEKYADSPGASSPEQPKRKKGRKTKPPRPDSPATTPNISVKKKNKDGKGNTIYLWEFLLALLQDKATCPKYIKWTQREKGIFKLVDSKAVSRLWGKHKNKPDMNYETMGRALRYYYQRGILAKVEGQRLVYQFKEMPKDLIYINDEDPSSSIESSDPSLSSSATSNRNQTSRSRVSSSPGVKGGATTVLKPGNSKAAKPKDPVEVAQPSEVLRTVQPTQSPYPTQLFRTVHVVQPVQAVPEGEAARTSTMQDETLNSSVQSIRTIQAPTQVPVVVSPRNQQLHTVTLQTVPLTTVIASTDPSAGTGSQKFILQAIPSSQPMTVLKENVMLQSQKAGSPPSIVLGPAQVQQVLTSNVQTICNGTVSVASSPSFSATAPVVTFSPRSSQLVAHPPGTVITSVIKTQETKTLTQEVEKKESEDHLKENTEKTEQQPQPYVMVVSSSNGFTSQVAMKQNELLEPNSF
# Sequence of CRX (O43186 whole entry): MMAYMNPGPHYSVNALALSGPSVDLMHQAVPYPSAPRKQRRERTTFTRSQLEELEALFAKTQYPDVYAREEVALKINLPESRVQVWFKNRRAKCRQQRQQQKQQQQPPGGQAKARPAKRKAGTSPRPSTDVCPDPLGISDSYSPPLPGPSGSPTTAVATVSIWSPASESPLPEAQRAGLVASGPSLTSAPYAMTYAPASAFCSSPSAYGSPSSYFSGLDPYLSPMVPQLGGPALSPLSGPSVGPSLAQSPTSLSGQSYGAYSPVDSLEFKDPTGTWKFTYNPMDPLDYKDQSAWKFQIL
# Sequence of HSF1 (Q00613 whole entry): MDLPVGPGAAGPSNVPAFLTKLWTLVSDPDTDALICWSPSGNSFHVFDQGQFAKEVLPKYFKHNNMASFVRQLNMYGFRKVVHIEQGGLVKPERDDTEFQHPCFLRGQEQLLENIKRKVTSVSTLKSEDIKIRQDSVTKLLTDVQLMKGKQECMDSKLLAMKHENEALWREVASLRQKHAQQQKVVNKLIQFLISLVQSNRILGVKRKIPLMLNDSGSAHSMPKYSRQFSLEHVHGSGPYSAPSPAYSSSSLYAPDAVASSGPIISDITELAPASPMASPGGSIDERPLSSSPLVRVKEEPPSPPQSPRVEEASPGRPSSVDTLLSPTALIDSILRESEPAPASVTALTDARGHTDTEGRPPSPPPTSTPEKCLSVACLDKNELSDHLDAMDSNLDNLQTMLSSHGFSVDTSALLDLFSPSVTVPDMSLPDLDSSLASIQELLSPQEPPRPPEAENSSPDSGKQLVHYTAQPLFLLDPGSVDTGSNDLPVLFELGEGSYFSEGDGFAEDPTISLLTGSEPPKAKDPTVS
sequence,measurement,setting,value
TCTGCC,binding signal,FLI1,"1.49 fold enrichment (6-mer frequency, TF over GST control)"
same,binding signal,ELK1,"1.36 fold enrichment (6-mer frequency, TF over GST control)"
same,binding signal,GABPA,"1.51 fold enrichment (6-mer frequency, TF over GST control)"
same,binding signal,ERG,"1.49 fold enrichment (6-mer frequency, TF over GST control)"
same,binding signal,ELF1,"1.54 fold enrichment (6-mer frequency, TF over GST control)"
same,binding signal,EHF,"1.37 fold enrichment (6-mer frequency, TF over GST control)"
same,binding signal,SPI1,"1.37 fold enrichment (6-mer frequency, TF over GST control)"
same,binding signal,SPIB,"1.32 fold enrichment (6-mer frequency, TF over GST control)"
same,binding signal,ELK3,"1.18 fold enrichment (6-mer frequency, TF over GST control)"
same,binding signal,FEV,"1.38 fold enrichment (6-mer frequency, TF over GST control)"
same,binding signal,ETV5,"1.27 fold enrichment (6-mer frequency, TF over GST control)"
same,binding signal,HSF1,"1.35 fold enrichment (6-mer frequency, TF over GST control)"
same,binding signal,SPIC,"1.31 fold enrichment (6-mer frequency, TF over GST control)"
same,binding signal,ELF4,"1.53 fold enrichment (6-mer frequency, TF over GST control)"
same,binding signal,ELK4,"1.59 fold enrichment (6-mer frequency, TF over GST control)"
same,binding signal,ETV2,"1.24 fold enrichment (6-mer frequency, TF over GST control)"
same,binding signal,ELF3,"1.28 fold enrichment (6-mer frequency, TF over GST control)"
same,binding signal,CRX,"1.21 fold enrichment (6-mer frequency, TF over GST control)"
same,binding signal,ETV1,"1.36 fold enrichment (6-mer frequency, TF over GST control)"
